From PubChem
Tg IFNy HTS = inhibitors of Toxoplasma gondii growth with IFN-gamma | Toxoplasma gondii growth in IFN-gamma-treated host cells; stronger effect = lower value | activity change, negative = inhibition, % (no concentration beside the values) | 69,000 tested, 3.8% active | AID 1259416; in the data active = activity change below about -70%, passing the limit was not always enough;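 note: host cells are HeLa cells infected with Toxoplasma gondii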
Active calls of the source: *; i = inactive; ! = not active in a repeat. This excerpt belongs to a sample that is enriched for hits.

SMILES | Tg IFNy HTS
CCC(CC)n1ncc(C)c1NC(=O)CCc1c(C)[nH]c2ccccc2c1=O | -16.6
O=C(Nc1cccc2ncccc12)c1cc(C2CCN(C(=O)C3CCCC3)CC2)no1 | -4.8
COc1cccc(N2CC3(CCN(C(=O)N4CCCC4)C3)CC2=O)c1 (stereo unspecified) | 0.9
Cc1ccc(NC(=O)n2nccc2-c2ccc(-c3cccs3)s2)cc1 | 39.7
Cc1nc2ccccc2n1Cc1ccccc1 | -58.1
Cc1ccc(/C=N/NC(=O)c2ccccc2Oc2ccccc2)o1 | 4.5
CCN1CCN(C(=O)c2c(Cl)ccc(F)c2F)CC1 | 24.7
C[C@@H]1CCCCO[C@@H](CN(C)Cc2ccc(Cl)c(Cl)c2)[C@@H](C)CN([C@@H](C)CO)C(=O)c2cc(NS(=O)(=O)c3cccs3)ccc2O1 | 277.8
CC(C)N(C)Cc1ncn2c1CN(S(=O)(=O)C1CC1)CCC2 | -1.8
Cc1oc(-c2ccc(NC(=O)c3ccc(F)c(Cl)c3)cc2)nc1Cn1cccn1 | -69.1
Cc1c(Cl)cccc1NC(=O)N1CCC2(CC1)Nc1ccccc1-n1cccc12 | 253.3
Cn1c(CNC(=O)C2CCC2)nc2c1CN(S(=O)(=O)c1ccc(F)cc1)CC2 | -16.4
COc1ccc(NC(=O)c2nnn(Cc3nc(-c4ccc(Cl)cc4)oc3C)c2C)cc1 | -18.6
c1ccc(O[C@@H]2CC[C@@H]3[C@H]2OCCN3c2ncccn2)nc1 | -21.7
Cc1cc(=O)oc2c(O)c(O)ccc12 | 7.1
Nc1c(-c2n[nH]c(=S)n2Cc2ccccc2)cnn1-c1ccccc1 | -35.8
CC(C)Nc1nc2c(c(N(C)C)n1)CCN(C(=O)c1ccn[nH]1)CC2 | -4.5
CCOC(=O)N1CCC2(CC1)N=C(c1ccc(F)cc1)CC(c1ccccc1O)N2 (stereo unspecified) | -26.4
O=C1NCC(=O)N2CCN(S(=O)(=O)N3CCCCCC3)CC12 (stereo unspecified) | 1.8
C=CCn1c(=O)c2cnc(Nc3ccc(N4CCN(C)CC4)cc3)nc2n1-c1cccc(C(C)(C)O)n1 | -71.5*
Fc1ccccc1CSc1nc(Nc2ccc3c(c2)OCO3)c2ccccc2n1 | -45.0
Cc1noc(C)c1C1CCCN1Cc1c(-c2ccccc2)nc2ncccn12 (stereo unspecified) | -3.2
CC(=O)C1C(=O)[C@@H]2[C@H]3c4c[nH]c5cccc(c45)C[C@H]3C(C)(C)N2C1=O (stereo partly specified) | -81.3*!
CC(C)Cc1cc(CNc2nc(-c3cccnc3)nc3c2CCNC3)no1 | -35.9
CCn1c(C2CCN(CC3CCN(CCOC)CC3)CC2)nn(C)c1=O | 2.3
SMILES | Tg IFNy HTS
CNC(=O)c1cc(Oc2ccc(NC(=O)Nc3ccc(Cl)c(C(F)(F)F)c3)cc2)ccn1 | -79.5*
O=C(CCc1ccccc1)N1CCC2(CC1)Nc1cc(F)ccc1-n1cccc12 | 44.5
C[C@H]1[C@H](C)CC[C@]2(C(=O)O)CC[C@]3(C)C(=CC[C@@H]4[C@@]5(C)CC[C@H](O)C(C)(C)[C@@H]5CC[C@]43C)[C@H]12 | -79.1*
O=C1COC2(CCN(C(=O)c3ccncc3)CC2)CN1Cc1ccccn1 | -0.5
CCc1cc(CC)c2sc3ccccc3c(=O)c2c1 | 21.9
Cc1cccc(OCC(=O)NCCc2sc(-c3ccc(Cl)cc3)nc2C)c1 | 57.9
Cc1ccc(-c2nnc(-c3nc(NCc4ccco4)c4ccccc4n3)o2)cc1 | 35.0
CC(C)(C(=O)NCC(F)(F)C(F)(F)F)C(=O)N[C@@H]1C(=O)Nc2ccccc2-c2ccccc21 | -89.0*
Cc1nn(C(C)CC(=O)NC(c2ccncc2)c2cccs2)c(C)c1Cl (stereo unspecified) | -27.1
COc1ccccc1-c1ccc(C(=O)NCC2(O)CCCNCC2)cc1 (stereo unspecified) | -22.3
COc1cccc(-c2nc3c(s2)CN(S(=O)(=O)c2c(C)cc(C)cc2C)CC3)c1 | -97.9*
COc1ccc(S(=O)(=O)Nc2ccc3c(c2)C(=O)N([C@H](C)CO)C[C@H](C)[C@H](CN(C)S(=O)(=O)c2ccc(Cl)cc2)OCCCC[C@@H](C)O3)cc1 | -37.6
C=CCN1C(=O)CCC12CCC(NC(=O)c1ccc[nH]1)CC2 (stereo unspecified) | 1.1
c1ccc(SCc2nnc3sc(-c4ccccn4)nn23)cc1 | 402.7
C[C@@H]1CN([C@@H](C)CO)C(=O)c2cc(NS(=O)(=O)c3cn(C)cn3)ccc2O[C@@H](C)CCCCO[C@@H]1CN(C)C(=O)Nc1ccc(C(F)(F)F)cc1 | 45.5
Cc1ccc(C)n1NC(=O)c1ccccc1O | -94.8*
O=C(NCc1ccc(Cl)cc1)c1c(O)c2cccnc2n(-c2ccc(F)cc2)c1=O | -105.1*
Cc1nnc(-c2ccccc2-c2cccc3ccnn23)s1 | -40.5
C=Cn1cc(CN2CCC(O)(c3cnc(OCC)nc3OCC)CC2)c(C)n1 | 1.7
CCOc1ccc(-c2nc(Cn3nnc(C(=O)Nc4cc(F)ccc4C)c3C)c(C)o2)cc1 | 73.0
COCCO[C@H]1CCN(C(=O)c2cccs2)[C@H]1Cc1cnn(C)c1 | -3.7
Cc1cc(NC(=O)CCc2nnc(C(C)C)o2)n(C2CCCC2)n1 | 0.4
CCc1ccc(CNC(=O)Cn2ncc3c(N4CCCCC4)ncnc32)cc1 | 167.9
O=C(NCCCCc1ccccc1)c1ccccc1 | -81.9*
CN1c2ccsc2-c2nc(SCc3ccc(Cl)cc3)ncc2S1(=O)=O | -85.0*
SMILES | Tg IFNy HTS
CCn1c(=O)c(-c2nc(-c3ccc(OC)c(OC)c3)no2)c(O)c2ccccc21 | 109.7
CCCNC(=O)c1cc2c(c(-c3cccc(-c4cc5ccccc5o4)c3)n1)[C@H](CCO)N(C(=O)NC(C)C)C2 | -71.2*
O=C(C1CC1)N1CCC(c2nc3ccc(-c4ccccc4)cn3n2)CC1 | 225.8
CCOCC12CCCOC1CCN(C(=O)Cc1ccsc1)C2 (stereo unspecified) | 0.8
CC(C)N(CCC#N)C(=O)Nc1ccc2c(c1)CCO2 | -31.7
C[C@H]1CN([C@@H](C)CO)C(=O)c2cc(C#Cc3ccccc3)cnc2O[C@H]1CN(C)C(=O)c1ccccc1 | -14.2
CC(=O)O/N=C1/C(=O)N(Cc2cc(Cl)ccc2Cl)c2ccc(Cl)cc21 | -79.2*
COc1cc(Nc2nc(-c3nnc(-c4ccc(C)cc4)o3)nc3ccccc23)cc(OC)c1OC | 371.9
CCNC(=O)[C@@H]1CCCN1C(=O)[C@H](CCCN=C(N)N)NC(=O)[C@H](CC(C)C)NC(=O)[C@@H](COC(C)(C)C)NC(=O)[C@H](Cc1ccc(O)cc1)NC(=O)[C@H](CO)NC(=O)[C@H](Cc1c[nH]c2ccccc12)NC(=O)[C@H](Cc1cnc[nH]1)NC(=O)C1CCC(=O)N1 (stereo partly specified) | 18.7
O=C1[C@@H]2C[C@H](O)CCN2C(=O)CN1CCCNc1cccnc1 | 0.0
CO[C@@H]1CN(C)C(=O)c2cc(NC(=O)Nc3c(C)noc3C)ccc2OC[C@H](C)NC[C@H]1C | 206.6
CN1CCCC1CCNC(=O)CC(=O)Nc1ccc(F)c(Cl)c1 (stereo unspecified) | -47.0
Cn1ncc2c3ccccc3n(CC(=O)NCCN3CCCC3)c2c1=O | 2.5
Cc1ccc(S(=O)(=O)Nc2ccc3c(c2)C(=O)N([C@@H](C)CO)C[C@H](C)[C@@H](CN(C)S(=O)(=O)c2cccs2)OCCCC[C@H](C)O3)cc1 | -99.2*
COCC(=O)Nc1ccc2c(c1)OC[C@@H](C)N(C)C[C@@H](C)[C@@H](OC)CN(C)C2=O | -18.6
COC(=O)[C@@H]1C[C@@H](N(C)C)CN1S(=O)(=O)c1c(C)noc1C | 0.4
C=CCn1cnc(-c2ccccc2)c1-c1ccc2onc(C)c2c1 | -0.7
Cc1c(-c2cc(C(=O)Nc3cccc(-c4cccc(F)c4)c3)no2)cnn1C | -2.8
COc1cc2cc(CNc3ccc(N4CCN(C)CC4)cc3)c(=O)[nH]c2cc1OC | -18.2
CCOC(=O)N1CCN(C(=O)CC2(c3ccccc3C)CC(=O)N(Cc3ccccc3)C2=O)CC1 (stereo unspecified) | 184.7
CNCCC(Oc1ccc(C(F)(F)F)cc1)c1ccccc1 (stereo unspecified) | -86.5*!
Cc1ccc(S(=O)(=O)Nc2ccc3c(c2)CCC(=O)N3C)cc1Cl | -39.3
O=S(=O)(c1ccc(F)cc1)N1C[C@@H]2[C@H](c3ccccc31)[C@@H](CO)N2Cc1ccccc1Cl | -2.9
CC[C@H](C(=O)N1CCCC[C@H]1C(=O)O[C@H](CCc1ccc(OC)c(OC)c1)c1cccc(OCC(=O)NCCNC(=O)COc2cccc([C@@H](CCc3ccc(OC)c(OC)c3)OC(=O)[C@@H]3CCCCN3C(=O)[C@@H](CC)c3cc(OC)c(OC)c(OC)c3)c2)c1)c1cc(OC)c(OC)c(OC)c1 | -71.7*
COc1ccc(CN(C)C[C@@H]2OCCCC[C@H](C)Oc3ccc(NC(=O)C4CCCCC4)cc3C(=O)N([C@@H](C)CO)C[C@@H]2C)cc1 | 92.9
